Assay [1] can be described thus: qHTS RealTime-Glo MT Cell Viability Assay in HepG2 cells - 8 hour (AID 1224873). Note: nearly all actives have a fitted effect of over 55% in size. Put shortly: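 HepG2 cells mixed with RealTime-Glo MT reagents (NanoLuc plus cell-permeant prosubstrate) were seeded at 600 cells/well, incubated 5 h at 37 C/5% CO2, then pinned with compounds in DMSO; nonlytic luminescence tracked viability during 40 h treatment.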
(In general: In qHTS, concentration-response curves come from the screen itself.)

Assay [2] is described as follows: qHTS RealTime-Glo MT Cell Viability Assay in HEK293 cells - 40 hour (AID 1224874). Note: nearly all actives have a fitted effect of over 50% in size. Note: potency is the fitted concentration of half-maximal effect. Conditions: RealTime-Glo luminescence; max response: stronger effect = lower value. An outline of the steps:
(§1)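 Luminescence, which tracks viable cell number through reduction of the prosubstrate to a NanoLuc substrate, was read over continuous 37 C culture. Cells (600/well) were premixed with reagent and rested 5 h before 23 nL of compound in DMSO was pinned.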

A short description of assay [3]: A CellTox Green Cytotoxicity Assay to monitor cytotoxicity in HEK293 cells - 24 hour (AID 1224875). Note: series mostly up to about 77 µM; nearly all actives have a fitted effect of over 45% in size. An outline of the steps: (§2)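 Fluorescence from a DNA-binding dye excluded by viable cells was measured repeatedly in the same HEK293 wells (600 cells/well) during continuous compound exposure at 37 C. Each assay gives one read point: 0, 8, 16, 24, 32 or 40 h.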
The nature of assay [4]: A CellTox Green Cytotoxicity Assay to monitor cytotoxicity in HepG2 cells - 16 hour (AID 1224876). Note: nearly all actives have a fitted effect of over 45% in size. Put shortly: (§3)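 Real-time cytotoxicity: fluorescence of a cell-impermeant cyanine dye binding DNA of dead HepG2 cells, measured repeatedly (0–40 h) during compound exposure at 37 C. Cells seeded 600/well with reagent, dosed after 5 h.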
A short description of assay [5]: qHTS RealTime-Glo MT Cell Viability Assay in HepG2 cells - 32 hour (AID 1224877). Note: nearly all actives have a fitted effect of over 55% in size. An outline of the steps: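 Compound treatment began 5 h after plating HepG2 cells (600/well) with NanoLuc luciferase and prosubstrate. Plates stayed at 37 C for 40 h; luminescence was captured at six time points, 0 h through 40 h.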
Assay [6] in a line: qHTS RealTime-Glo MT Cell Viability Assay in HEK293 cells - 0 hour (AID 1224880). Note: top concentration of the series differs between compounds; nearly all actives have a fitted effect of over 45% in size. Put shortly:
as §1

Assay [7] is described as follows: A CellTox Green Cytotoxicity Assay to monitor cytotoxicity in HEK293 cells - 32 hour (AID 1224881). Note: nearly all actives have a fitted effect of over 40% in size. An outline of the steps:
as §2

Assay [8] is described as follows: A CellTox Green Cytotoxicity Assay to monitor cytotoxicity in HepG2 cells - 24 hour (AID 1224878). Note: nearly all actives have a fitted effect of over 45% in size. Note: potency is the fitted concentration of half-maximal effect. An outline of the steps:
as §3

Assay [9] in a line: A CellTox Green Cytotoxicity Assay to monitor cytotoxicity in HepG2 cells - 40 hour (AID 1224879). Note: nearly all actives have a fitted effect of over 40% in size. Put shortly: as §3

The results in this text go back to PubChem BioAssay (Tox21).

Molecules are shown by their SMILES. Results filed as inconclusive are left out. Unmarked numbers belong to inactive results. Activity calls are given as the source filed them. Calls come from the whole dose curve; as a rule, active = well fitted curve in the direction sought with a large enough effect in the repeat runs; inconclusive = weak or mixed curves; inactive = no such curve, though single readings can be large; an effect the other way counts as inactive or inconclusive.
% is set by controls: 0 for no effect and ±100 for the full control effect.

With `Fc1ccc(C2(Cn3cncn3)OC2c2ccccc2Cl)cc1` (centres undefined), the Potency result in [1], in [3], in [4], in assay [5] and in assay [7] was “inactive” throughout. The Potency in assay [2] was 27.5 µM (active). The outcome in [6] was inactive.
For `COc1cccc2c1cc([N+](=O)[O-])c1c(C(=O)O)cc3c(c12)OCO3`, the Potency entry in assay [1], in [3], in assay [4] and in assay [7] was “inactive” each time. In addition, the Potency in assay [2] is 2.19 µM (active); in [8] it was 21.9 µM (active).
Take `CCOP(=S)(OCC)Oc1ncn(-c2ccccc2)n1`: the Potency entry in assay [1], in assay [3], in [4], in assay [5], in [8] and in assay [9] was “inactive” throughout. The Potency result in assay [7] was “inactive”. In assay [6], the compound was classed as inactive.
Regarding `CC(C)(C)OC(=O)c1ncn2c1[C@@H]1CCCN1C(=O)c1c(Br)cccc1-2`, the Potency entry in assay [1], in [3], in assay [4], in [5], in assay [9] and in assay [7] was “inactive” in each case. For the same compound, the max response in assay [2] was -21.6%. Moreover, the result in assay [6] was inactive.
`CC(COc1ccc(Oc2ccccc2)cc1)Oc1ccccn1` (centres undefined): the Potency result in assay [1], in assay [3], in [4], in [5], in assay [8] and in [9] was “inactive” each time. Further, the Potency entry in assay [7] was “inactive”. Moreover, in assay [6], the outcome was inactive.
As to `C=CC1CC=CCC1` (centres undefined), the max response in [2] is 3.23%. Also, the Potency entry in assay [3], in assay [4], in assay [5], in assay [8], in assay [9] and in assay [7] was “inactive” each time. Besides, the compound was classed as inactive in [6].
For `CCCCc1c(C)nc(NCC)[nH]c1=O`, the Potency result in assay [1], in assay [3], in [4], in [5] and in [7] was “inactive” in each case. For the same compound, the outcome in assay [6] was inactive.
Turning to `CN(C)CCc1ccc(O)cc1`, the max response in assay [2] is 11.4%. In addition, the Potency entry in assay [3], in assay [4], in assay [5], in assay [9] and in assay [7] was “inactive” in each case. For the same compound, the call in assay [6] was inactive.
Consider `CC(C1CC1)C(O)(Cn1cncn1)c1ccc(Cl)cc1` (centres undefined), for which the Potency entry in [1], in [3], in assay [4], in [5], in assay [8] and in [9] was “inactive” each time. Also, the Potency result in assay [7] was “inactive”. Further, in [6], the compound was classed as inactive.
Turning to `CC1CCCCC1NC(=O)Nc1ccccc1` (centres undefined), the Potency entry in [1], in assay [3], in [4], in assay [5], in assay [8] and in assay [9] was “inactive” in each case. Also, the Potency result in [7] is “inactive”. Also, the result in [6] was inactive.
`CCc1cc2c(s1)-n1c(C)nnc1CN=C2c1ccccc1Cl`: the Potency result in assay [1], in assay [4], in assay [5], in assay [8] and in assay [9] was “inactive” throughout. Besides, the max response in assay [2] is -28.6%. In [6], the call was inactive.
For the compound `O=C(CCCN1CCC(n2c(=O)[nH]c3ccccc32)CC1)c1ccc(F)cc1`, the Potency result in assay [1], in [3], in [5], in assay [8], in assay [9] and in [7] was “inactive” each time. Moreover, the max response in assay [2] is -27.9%. Further, the compound was called inactive in assay [6].
For the compound `CC1COC2(c3ccccc3Cl)c3cc(Cl)ccc3NC(=O)CN12` (centres undefined), the Potency result in assay [1], in [3], in [4], in [5], in assay [8] and in assay [7] was “inactive” in each case. For the same compound, in [6], the compound was classed as inactive.
On to `CN1CCC(O)(c2ccc(F)cc2)C(C(=O)c2ccc(F)cc2)C1` (centres undefined), for which the max response in assay [2] was -17.3%. Also, the Potency result in [3] was “inactive”. Also, the call in assay [6] was inactive.
Turning to `Nc1cc(Cl)ccc1O`, the max response in assay [2] was -11.2%. The Potency entry in [3], in assay [4], in assay [5], in assay [8], in assay [9] and in assay [7] was “inactive” throughout. Besides, in assay [6], the call was inactive.
Consider `CCCCP(CCCC)CCCC`, for which, in assay [2], the max response was -4.34%. For the same compound, the Potency entry in [3], in assay [4], in [5], in [8], in [9] and in [7] was “inactive” in each case. For the same compound, the compound was classed as inactive in assay [6].
Take `O=[N+]([O-])c1cccc2c([N+](=O)[O-])cccc12`: the Potency result in [1], in assay [3], in assay [4], in assay [5], in [8] and in assay [7] was “inactive” each time. Further, in assay [2], the Potency was 49.2 µM (active).
As to `ClC(Cl)(Cl)C(Cl)(Cl)Cl`, in [2], the max response is 2.47%. For the same compound, the Potency result in assay [3], in assay [4], in [5], in assay [9] and in assay [7] was “inactive” each time. Also, the result in [6] was inactive.
